Experimental data: PubChem BioAssay (NCATS)
Results filed as inconclusive are left out. Activity calls are given as the source filed them. Unless noted, calls come from the whole dose curve; as a rule, active = well fitted curve in the direction sought with a large enough effect; inconclusive = small, poorly fitted or top-dose-only effect, or another doubt; inactive = no such curve, though single readings can be large; an effect the other way counts as inactive or inconclusive.

Experiments:
[1] = target: Cytochrome P450 1A2 (Homo sapiens) (UniProt P05177); assay: p450-cyp1a2 (AID 410; calls by dose curve; note: potency is the fitted concentration of half-maximal effect)
Chain of Cytochrome P450 1A2 (Homo sapiens) (P05177 whole entry, looked up): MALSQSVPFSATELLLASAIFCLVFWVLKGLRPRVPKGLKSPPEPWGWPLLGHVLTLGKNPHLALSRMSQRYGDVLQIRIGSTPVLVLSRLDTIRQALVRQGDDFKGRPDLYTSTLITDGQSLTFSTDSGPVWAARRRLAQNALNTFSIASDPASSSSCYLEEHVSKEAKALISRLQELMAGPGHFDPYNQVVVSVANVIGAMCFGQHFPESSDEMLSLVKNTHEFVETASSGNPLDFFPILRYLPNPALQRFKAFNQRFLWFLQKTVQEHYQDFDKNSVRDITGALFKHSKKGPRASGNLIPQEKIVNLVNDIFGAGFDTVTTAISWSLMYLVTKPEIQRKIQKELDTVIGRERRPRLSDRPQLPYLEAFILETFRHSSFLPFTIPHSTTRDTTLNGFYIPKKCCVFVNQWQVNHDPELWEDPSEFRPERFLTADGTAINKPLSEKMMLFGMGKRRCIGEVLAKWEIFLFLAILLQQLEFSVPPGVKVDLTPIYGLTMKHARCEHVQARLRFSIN
Outline: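 20nM CYP1A2, 100uM Luciferin-ME (=Km), 100mM KPO4; cpd 10 min RT; +NADPH regen, 60 min RT; stop/detect 20 min; luminescence. Normalized to furafylline 57 uM = full inhibition.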

[2] = Stat Signaling Pathway (AID 446; active = well fitted curve in either direction with a large enough effect, not every such curve was filed as active;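 note: ME-180 cervical cancer cells given 40 pM IL-6 alongside compound; SIE-controlled beta-lactamase reporter measured as 460/530 nm FRET emission ratio; % is set by controls: 0 for no effect and ±100 for the full control effect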); settings: ME-180 SIE beta-lactamase reporter, IL-6 stimulated, 5 h; at 17.2 µM (top of the series) unless noted
Outline: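 Overnight-plated ME-180 cells bearing a STAT Inducible Element beta-lactamase reporter; 5 h co-exposure to compound and 40 pM IL-6; values normalized to 300 pM IL-6 and 125 nM JAK inhibitor controls.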

[3] = target: Glucocorticoid receptor (Homo sapiens) (UniProt P04150); assay: GR-GFP Redistribution (AID 450;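 active = compounds whose dose series gives a full or clear partial fitted curve of increased nuclear translocation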; note: potency is the fitted concentration of half-maximal effect)
Chain of Glucocorticoid receptor (Homo sapiens) (P04150 whole entry, looked up, the tested form may be a part): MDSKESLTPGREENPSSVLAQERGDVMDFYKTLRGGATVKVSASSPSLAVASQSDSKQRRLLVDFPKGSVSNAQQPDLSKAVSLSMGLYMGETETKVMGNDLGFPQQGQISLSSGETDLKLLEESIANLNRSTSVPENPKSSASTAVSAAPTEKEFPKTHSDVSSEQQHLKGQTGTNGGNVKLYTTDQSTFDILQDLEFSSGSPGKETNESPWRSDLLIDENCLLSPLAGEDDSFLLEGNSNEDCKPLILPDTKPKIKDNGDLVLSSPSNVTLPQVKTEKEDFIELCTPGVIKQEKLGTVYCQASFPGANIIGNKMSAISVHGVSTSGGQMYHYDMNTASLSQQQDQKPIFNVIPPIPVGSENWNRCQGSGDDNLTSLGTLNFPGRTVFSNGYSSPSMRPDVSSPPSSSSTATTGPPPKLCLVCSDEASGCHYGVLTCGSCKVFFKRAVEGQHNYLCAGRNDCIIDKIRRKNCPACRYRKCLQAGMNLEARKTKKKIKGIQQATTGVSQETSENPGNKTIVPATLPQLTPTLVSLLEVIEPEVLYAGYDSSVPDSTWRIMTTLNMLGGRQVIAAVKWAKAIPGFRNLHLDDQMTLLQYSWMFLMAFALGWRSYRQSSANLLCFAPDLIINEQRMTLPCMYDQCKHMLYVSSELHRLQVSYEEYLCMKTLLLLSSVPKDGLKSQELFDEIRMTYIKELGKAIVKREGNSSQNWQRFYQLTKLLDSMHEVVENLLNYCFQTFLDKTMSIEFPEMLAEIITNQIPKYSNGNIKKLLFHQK

[4] = target: Glucocorticoid receptor (Homo sapiens) (UniProt P04150); assay: GR-EFC Redistribution (AID 451; calls by dose curve; note: potency is the fitted concentration of half-maximal effect); settings: CHO-K1 GR-EFC translocation, beta-gal luminescence, 2 h
Outline: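 CHO-K1 cells stably expressing nuclear-localized β-gal enzyme acceptor and GR fused C-terminally to the enzyme donor fragment; ligand-driven nuclear translocation restores β-gal by complementation. Compounds titrated up to 46 uM final, 2 h at 37 °C; luminescence read.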

[5] = target: Mitogen-activated protein kinase 10 (Mus musculus) (UniProt Q61831); assay: JNK3 AlphaScreen Assay (AID 530; active = well fitted curve in either direction with a large enough effect, not every such curve was filed as active;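 note: kinase came from lysate of stimulated human HepG2 cells; signal reports phosphorylation of biotinylated GST-cJun 1-79 at Ser73 with 10 µM ATP; % is set by controls: 0 for no effect and ±100 for the full control effect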)
Outline: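 Biotinylated GST-cJun(1-79) served as substrate for JNK3 in HepG2 lysates stimulated with IL-1beta and TNF-alpha. ATP was 10 uM final, pH 7.6. Ser73 phosphorylation was quantified by AlphaScreen (680 nm excitation).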

[6] = target: Muscarinic acetylcholine receptor M1 (Rattus norvegicus) (UniProt P08482); assay: qHTS Assay for Antagonists of Acetylcholine Muscarinic M1 Receptor: Kinetic Measurement of Intracellular Calcium Response (AID 943); note: potency is the fitted concentration of half-maximal effect; nearly all actives have a fitted effect of over 75% in size
Chain of Muscarinic acetylcholine receptor M1 (Rattus norvegicus) (P08482 whole entry, looked up): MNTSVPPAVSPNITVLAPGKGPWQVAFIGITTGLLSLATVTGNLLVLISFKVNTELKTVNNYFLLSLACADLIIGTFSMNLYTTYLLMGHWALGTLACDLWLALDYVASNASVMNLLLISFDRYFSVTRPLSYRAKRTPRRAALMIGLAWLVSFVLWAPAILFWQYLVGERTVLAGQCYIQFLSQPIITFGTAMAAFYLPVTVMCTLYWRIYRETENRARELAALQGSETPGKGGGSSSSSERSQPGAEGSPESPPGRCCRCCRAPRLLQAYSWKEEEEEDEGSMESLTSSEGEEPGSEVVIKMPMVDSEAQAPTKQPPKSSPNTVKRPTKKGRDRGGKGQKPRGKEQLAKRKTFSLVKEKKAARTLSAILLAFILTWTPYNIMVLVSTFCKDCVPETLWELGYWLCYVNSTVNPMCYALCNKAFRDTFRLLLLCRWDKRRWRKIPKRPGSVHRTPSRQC
Outline: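 Read-out: peak over basal Fluo-4 fluorescence, kinetic at 1 Hz for 4 min after EC80 carbachol (100 nM final). Rat M1-CHO cells, dye loaded 1 h at 37C, compound added 10 min before agonist.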

[7] = target: Pyruvate kinase (Leishmania mexicana) (UniProt Q27686); assay: qHTS Validation Assay for Inhibitors of Leishmania Mexicana Pyruvate Kinase (AID 945);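 note: 0% = DMSO only neutral control wells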
Chain of Pyruvate kinase (Leishmania mexicana) (Q27686 2-499 E452W): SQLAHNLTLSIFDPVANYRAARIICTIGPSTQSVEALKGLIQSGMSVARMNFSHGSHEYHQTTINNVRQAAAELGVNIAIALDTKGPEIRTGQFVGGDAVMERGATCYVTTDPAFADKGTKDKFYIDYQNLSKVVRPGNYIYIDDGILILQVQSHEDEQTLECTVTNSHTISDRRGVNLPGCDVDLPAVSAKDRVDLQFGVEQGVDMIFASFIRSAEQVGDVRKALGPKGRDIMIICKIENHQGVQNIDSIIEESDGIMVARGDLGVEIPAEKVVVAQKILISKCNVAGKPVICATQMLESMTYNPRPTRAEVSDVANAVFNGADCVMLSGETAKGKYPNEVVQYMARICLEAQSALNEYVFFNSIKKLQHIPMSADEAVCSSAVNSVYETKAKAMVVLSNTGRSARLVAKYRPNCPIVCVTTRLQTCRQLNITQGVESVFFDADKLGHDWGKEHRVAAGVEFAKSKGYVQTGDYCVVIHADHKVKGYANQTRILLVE
Outline: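 LmPYK E451W 0.2 nM; 0.5 mM PEP, 0.1 mM ADP, 7 mM MgCl2, 50 mM KCl, imidazole pH 7.2, 0.01% Tween 20, 0.05% BSA; 1 h RT; PKLight luminescence; DMSO-normalized.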

[8] = target: Pyruvate kinase PKM (Homo sapiens) (UniProt P14618); assay: qHTS Assay for Activators of Human Muscle Pyruvate Kinase (AID 954; active = well fitted curve in the direction sought with a large enough effect, not every such curve was filed as active;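 note: 0% = uninhibited enzyme and -100% = no enzyme or full thiadiazolimine inhibition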)
Chain of Pyruvate kinase PKM (Homo sapiens) (P14618 whole entry, looked up): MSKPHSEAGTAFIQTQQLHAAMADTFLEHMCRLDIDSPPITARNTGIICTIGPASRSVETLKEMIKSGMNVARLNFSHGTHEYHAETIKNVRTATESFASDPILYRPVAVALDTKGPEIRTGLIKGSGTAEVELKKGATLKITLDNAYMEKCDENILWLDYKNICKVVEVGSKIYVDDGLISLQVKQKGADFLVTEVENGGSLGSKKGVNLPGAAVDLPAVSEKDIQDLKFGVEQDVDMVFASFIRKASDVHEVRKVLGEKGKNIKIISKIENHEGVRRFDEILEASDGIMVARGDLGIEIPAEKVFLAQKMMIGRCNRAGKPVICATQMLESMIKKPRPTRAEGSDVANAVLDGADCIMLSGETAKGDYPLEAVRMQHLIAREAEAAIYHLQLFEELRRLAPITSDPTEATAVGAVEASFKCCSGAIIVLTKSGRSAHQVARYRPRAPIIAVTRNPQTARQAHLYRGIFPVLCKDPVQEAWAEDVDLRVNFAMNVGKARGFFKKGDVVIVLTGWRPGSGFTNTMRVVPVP
Outline: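 Screening used highly purified human pyruvate kinase M2 under submaximal activity, with PEP at its Km and ADP below Km. After an hour at room temperature, ATP was read by luciferase luminescence.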

[9] = target: Alpha-galactosidase A (Homo sapiens) (UniProt P06280); assay: Counterscreen for Glucocerebrosidase Inhibitors: qHTS Assay for Human alpha-Galactosidase at pH 4.5 (AID 992); note: 0% is about no effect
Chain of Alpha-galactosidase A (Homo sapiens) (P06280 whole entry, looked up): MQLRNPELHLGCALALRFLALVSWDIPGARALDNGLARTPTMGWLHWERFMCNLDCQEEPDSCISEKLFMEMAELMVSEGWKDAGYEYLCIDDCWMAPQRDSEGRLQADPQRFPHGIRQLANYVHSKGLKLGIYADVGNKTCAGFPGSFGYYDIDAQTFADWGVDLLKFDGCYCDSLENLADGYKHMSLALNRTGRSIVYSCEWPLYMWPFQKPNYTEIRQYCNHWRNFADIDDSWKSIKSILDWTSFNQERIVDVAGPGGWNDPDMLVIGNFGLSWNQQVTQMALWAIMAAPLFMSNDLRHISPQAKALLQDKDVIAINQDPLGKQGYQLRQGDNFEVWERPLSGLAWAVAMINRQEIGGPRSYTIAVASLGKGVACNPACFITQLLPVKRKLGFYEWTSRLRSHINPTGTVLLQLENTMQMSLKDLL
Outline: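 Each compound is preincubated briefly with 2 nM enzyme before substrate addition (80 uM); plates then sit 20 min at ambient temperature, are quenched with 1M NaOH/1M glycine, and read fluorometrically.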

[10] = target: alpha-glucosidase (Oryza sativa, rice) (UniProt Q653V4); assay: Counterscreen for Glucocerebrosidase Inhibitors: qHTS Assay for Rice alpha-Glucosidase at pH 5.0 (AID 997);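 note: 0% = full activity with enzyme and -100% = basal without enzyme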
Outline: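 Endpoint fluorogenic assay at pH 5.0: compounds (0.7 nM to 77 uM) titrated against 4 nM rice enzyme and 400 uM 4-MU-alpha-glucoside for 20 min at room temperature; NaOH/glycine stop, read ex 365/em 440 nm, Hill-fitted AC50.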

[11] = NFAT Signaling Pathway (AID 444; active = well fitted curve in either direction with a large enough effect, not every such curve was filed as active;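 note: carbachol stimulus at about its EC50 of 1 µM final; % is set by controls: 0 for no effect and ±100 for the full control effect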); settings: Jurkat NFAT-bla M1, carbachol, beta-lactamase ratio, 5 h; at 17.2 µM (top of the series) unless noted
Outline: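 Jurkat cells carrying an NFAT-driven β-lactamase reporter and co-transfected muscarinic M1 receptor were treated with compound plus carbachol (1 uM final, an EC50 level) for 5 h at 37 °C. CCF4 loading followed for 1 h at RT; 460/530 nm ratio gave %activity.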

[12] = target: Cytochrome P450 3A4 (Homo sapiens) (UniProt P08684); assay: qHTS Assay for Inhibitors and Substrates of Cytochrome P450 3A4 (AID 884); note: potency is the fitted concentration of half-maximal effect; nearly all actives have a fitted effect of over 50% in size
Chain of Cytochrome P450 3A4 (Homo sapiens) (P08684 whole entry, looked up): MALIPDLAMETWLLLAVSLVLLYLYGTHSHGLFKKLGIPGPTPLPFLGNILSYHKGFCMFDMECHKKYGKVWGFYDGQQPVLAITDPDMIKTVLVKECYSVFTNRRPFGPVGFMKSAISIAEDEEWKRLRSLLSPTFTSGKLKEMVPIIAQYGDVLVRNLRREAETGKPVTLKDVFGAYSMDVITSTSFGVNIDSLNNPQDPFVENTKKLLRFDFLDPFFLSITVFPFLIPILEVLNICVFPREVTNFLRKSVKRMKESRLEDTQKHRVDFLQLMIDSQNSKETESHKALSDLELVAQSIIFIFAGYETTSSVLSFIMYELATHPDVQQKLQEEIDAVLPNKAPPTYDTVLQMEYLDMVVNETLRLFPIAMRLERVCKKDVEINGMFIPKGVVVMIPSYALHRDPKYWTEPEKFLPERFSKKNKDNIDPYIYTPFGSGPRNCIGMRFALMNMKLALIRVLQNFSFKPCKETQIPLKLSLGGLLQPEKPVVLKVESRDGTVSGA
Outline: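 Luminescent readout of luciferin produced by CYP3A4 (20 nM) dealkylation of Luciferin-PPXE, 25 uM (its KM). NADPH-driven reaction ran 60 min at RT after 10 min compound preincubation; data scaled to 57 uM ketoconazole as 100% inhibition.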

[13] = target: Cytochrome P450 3A4 (Homo sapiens) (UniProt P08684); assay: qHTS Assay for Activators of Cytochrome P450 3A4 (AID 885); note: nearly all actives have a fitted effect of over 65% in size
Outline: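 Using 20nM recombinant human CYP3A4 in potassium phosphate (200mM), substrate Luciferin-PPXE at 25uM, luminescent luciferin detection followed a 60-min RT NADPH reaction; data scaled to 57 uM ketoconazole.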

[14] = target: Cytochrome P450 2C19 (Homo sapiens) (UniProt P33261); assay: qHTS Assay for Inhibitors and Substrates of Cytochrome P450 2C19 (AID 899); note: potency is the fitted concentration of half-maximal effect; nearly all actives have a fitted effect of over 60% in size
Chain of Cytochrome P450 2C19 (Homo sapiens) (P33261 whole entry, looked up): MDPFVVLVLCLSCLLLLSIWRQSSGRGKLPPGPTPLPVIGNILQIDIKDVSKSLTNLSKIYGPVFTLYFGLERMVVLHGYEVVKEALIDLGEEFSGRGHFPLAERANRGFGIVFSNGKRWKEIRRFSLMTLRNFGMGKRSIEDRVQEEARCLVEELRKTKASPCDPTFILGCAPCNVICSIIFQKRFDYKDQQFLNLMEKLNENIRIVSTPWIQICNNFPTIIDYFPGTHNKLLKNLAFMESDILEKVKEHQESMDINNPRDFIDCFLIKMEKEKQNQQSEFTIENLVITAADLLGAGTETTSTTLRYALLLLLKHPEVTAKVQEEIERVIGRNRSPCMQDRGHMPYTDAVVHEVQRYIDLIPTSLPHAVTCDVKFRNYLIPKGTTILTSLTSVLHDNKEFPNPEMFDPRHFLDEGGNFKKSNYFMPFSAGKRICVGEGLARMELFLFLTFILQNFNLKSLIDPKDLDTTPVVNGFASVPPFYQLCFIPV
Outline: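 Human CYP2C19 (5nM) with Luciferin-H EGE at 10uM (its KM) in 50mM KPO4 was preincubated with compound for 10 min at 37C. NADPH regeneration started a 60 min 37C reaction. Luciferin was read by luminescence, normalized to 57uM ketoconazole.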

[15] = Confirmation and Secondary Assay for Modulators of Hemoglobin Beta Chain Splicing at IVS2 654 locus (AID 910);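 note: per-well total GFP intensity by laser scanning cytometry after 2-day treatment; % of control where 0% means no effect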
Outline: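 HeLa cells stably carrying EGFP interrupted by mutant beta-globin IVS2-654 intron (CMV-driven) were treated with compound for 2 days at 37C; corrected splicing was scored as total peak GFP intensity per well (488 nm excitation, 500-520 nm emission).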

[16] = Confirmation and Secondary Assay for Modulators of Hemoglobin Beta Chain Splicing at IVS2 705 locus (AID 930);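 note: HeLa cells stably expressing the EGFP-705 splicing reporter; % of control where 0% means no effect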
Outline: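 HeLa cells stably carrying EGFP interrupted by mutant beta-globin IVS2-705 intron (CMV-driven) were seeded at 500 cells/well, treated next day with compound for 2 days at 37C; corrected splicing restores EGFP, read as total peak GFP intensity per well.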

[17] = AP1 Signaling Pathway (AID 357; active = well fitted curve in either direction with a large enough effect, not every such curve was filed as active;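 note: ME-180 reporter cells stimulated with EGF at its EC50 level; % is set by controls: 0 for no effect and ±100 for the full control effect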); settings: ME-180 AP-1-bla reporter, EGF-induced, beta-lactamase ratio, 5 h; at 17.2 µM (top of the series) unless noted
Outline: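 Beta-lactamase reporter under AP-1 response element, ME-180 background. Stimulus: EC50 EGF. Compound exposure 5 h, 37 °C. Detection: CCF4, 2.5 h RT, 460/530 nm. Values: AC50 from titration.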

[18] = target: 3',5'-cyclic-AMP phosphodiesterase 4B (Homo sapiens) (UniProt Q07343); assay: qHTS Assay for Inhibitors of PDE-IV (AID 607; active = well fitted activation curve with a large enough effect in the main read-out, with a control signal flat, not every such curve was filed as active; note: % of control where 0% means no effect)
Chain of 3',5'-cyclic-AMP phosphodiesterase 4B (Homo sapiens) (Q07343 whole entry, looked up): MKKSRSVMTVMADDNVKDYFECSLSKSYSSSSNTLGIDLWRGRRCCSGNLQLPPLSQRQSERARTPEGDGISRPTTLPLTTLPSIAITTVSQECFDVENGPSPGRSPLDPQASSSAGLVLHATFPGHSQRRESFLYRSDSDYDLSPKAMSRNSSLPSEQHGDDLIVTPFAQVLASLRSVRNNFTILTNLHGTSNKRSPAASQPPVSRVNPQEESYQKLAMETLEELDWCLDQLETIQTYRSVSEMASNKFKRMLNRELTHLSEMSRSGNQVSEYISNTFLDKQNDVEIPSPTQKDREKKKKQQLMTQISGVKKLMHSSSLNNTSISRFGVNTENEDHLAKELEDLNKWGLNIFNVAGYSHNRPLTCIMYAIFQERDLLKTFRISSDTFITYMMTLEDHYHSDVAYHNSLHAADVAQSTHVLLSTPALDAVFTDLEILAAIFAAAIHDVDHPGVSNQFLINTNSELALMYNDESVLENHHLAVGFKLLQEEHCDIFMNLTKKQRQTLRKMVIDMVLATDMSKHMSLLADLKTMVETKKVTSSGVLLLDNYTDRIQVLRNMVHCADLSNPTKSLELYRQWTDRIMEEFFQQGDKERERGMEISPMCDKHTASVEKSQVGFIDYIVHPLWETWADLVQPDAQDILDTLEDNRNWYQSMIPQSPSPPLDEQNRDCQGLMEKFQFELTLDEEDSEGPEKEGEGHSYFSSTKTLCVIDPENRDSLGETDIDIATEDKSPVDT
Outline: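 Live HEK293 cells with a modified cyclic nucleotide-gated (CNG) channel report intracellular cAMP via membrane-potential dye fluorescence (ex 535/em 590 nm). Endogenous PDE-IV was targeted. Compounds were tested at up to 22.9 uM final; RO 20-1724 100 uM served as control.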

[19] = qHTS Assay for Identification of Small Molecule Agonists for Hypoxia Response Element Signaling Pathway (AID 914; active = well fitted activation curve with a large enough effect in the signal ratio, with a control signal flat, not every such curve was filed as active; the % refers to the signal ratio; note: % of control where 0% means no effect); settings: ME-180 HRE-bla reporter, beta-lactamase ratio, CoCl2, 17 h; activation: active compounds read high
Outline: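 ME-180 cells carrying an HRE-driven beta-lactamase reporter were treated with compounds in a titration series plus an EC50 level of CoCl2 for 17 h at 37 degrees Celsius; CCF4 readout as the 460nm/530nm ratio gave AC50 values.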

CNCC[C@H](Oc1ccccc1C)c1ccccc1
inactive: activity, negative = inhibition [2] -13.9% [at 38 µM] | Potency [3] > 46 µM | Potency [4] > 46 µM | Potency [5] | Potency [7] | outcome [8] | outcome [9] | outcome [10]
active: Potency [1] 15.8 µM | Potency [6] 11.2 µM

FC(F)(F)c1ccccc1-c1nc(Nc2ccncc2)c2ccccc2n1
inactive: activity change, negative = inhibition [11] -8.21% [at 7.69 µM] | activity, negative = inhibition [2] -14.6% [at 7.69 µM] | Potency [3] > 46 µM | Potency [4] > 46 µM | Potency [5] | Potency [13] | Potency [15] | Potency [16]
active: Potency [1] 10 µM | Potency [12] 0.631 µM | Potency [14] 2 µM

CCOc1ccc2c(ccc(/C=C\c3cc(C)c4cccnc4c3O)[n+]2C)c1
inactive: activity change, negative = inhibition [17] -9.14% [at 7.69 µM] | Potency [3] > 46 µM | Potency [4] > 9.22 µM | Potency [18]

Cc1nn(-c2ccccc2)c2c1C(c1ccc(F)cc1F)C(C#N)=C(N)O2 (stereo not drawn)
inactive: activity change, negative = inhibition [17] 4.8% | Potency [3] > 20.6 µM | activation [19] -12.7%
